# Measured values: ChEMBL document CHEMBL3988442, “University of Dundee, Small-Polar-MMV Screening Library” (2021)
# For some of these results: Entries with a potency or affinity are not part of this list.
# Key:
# Parameters in all cases: scale not given: direction of the effect not stated beside the values
# [1] = target: Protein translocase subunit SecA (Escherichia coli (strain K12)) (UniProt P10408); assay: Assay to Identify E. coli SecA ATPase Inhibitors; format: functional; conditions: 30 µM
# [2] = target: T1, Ubiquitin-activating enzyme e1, putative (Leishmania donovani (strain BPK282A1)) (UniProt E9BSI1); assay: Leishmania donovani Ubiquitin Activating Enzyme (LdE1); format: functional; conditions: 30 µM
# T1 sequence (whole entry): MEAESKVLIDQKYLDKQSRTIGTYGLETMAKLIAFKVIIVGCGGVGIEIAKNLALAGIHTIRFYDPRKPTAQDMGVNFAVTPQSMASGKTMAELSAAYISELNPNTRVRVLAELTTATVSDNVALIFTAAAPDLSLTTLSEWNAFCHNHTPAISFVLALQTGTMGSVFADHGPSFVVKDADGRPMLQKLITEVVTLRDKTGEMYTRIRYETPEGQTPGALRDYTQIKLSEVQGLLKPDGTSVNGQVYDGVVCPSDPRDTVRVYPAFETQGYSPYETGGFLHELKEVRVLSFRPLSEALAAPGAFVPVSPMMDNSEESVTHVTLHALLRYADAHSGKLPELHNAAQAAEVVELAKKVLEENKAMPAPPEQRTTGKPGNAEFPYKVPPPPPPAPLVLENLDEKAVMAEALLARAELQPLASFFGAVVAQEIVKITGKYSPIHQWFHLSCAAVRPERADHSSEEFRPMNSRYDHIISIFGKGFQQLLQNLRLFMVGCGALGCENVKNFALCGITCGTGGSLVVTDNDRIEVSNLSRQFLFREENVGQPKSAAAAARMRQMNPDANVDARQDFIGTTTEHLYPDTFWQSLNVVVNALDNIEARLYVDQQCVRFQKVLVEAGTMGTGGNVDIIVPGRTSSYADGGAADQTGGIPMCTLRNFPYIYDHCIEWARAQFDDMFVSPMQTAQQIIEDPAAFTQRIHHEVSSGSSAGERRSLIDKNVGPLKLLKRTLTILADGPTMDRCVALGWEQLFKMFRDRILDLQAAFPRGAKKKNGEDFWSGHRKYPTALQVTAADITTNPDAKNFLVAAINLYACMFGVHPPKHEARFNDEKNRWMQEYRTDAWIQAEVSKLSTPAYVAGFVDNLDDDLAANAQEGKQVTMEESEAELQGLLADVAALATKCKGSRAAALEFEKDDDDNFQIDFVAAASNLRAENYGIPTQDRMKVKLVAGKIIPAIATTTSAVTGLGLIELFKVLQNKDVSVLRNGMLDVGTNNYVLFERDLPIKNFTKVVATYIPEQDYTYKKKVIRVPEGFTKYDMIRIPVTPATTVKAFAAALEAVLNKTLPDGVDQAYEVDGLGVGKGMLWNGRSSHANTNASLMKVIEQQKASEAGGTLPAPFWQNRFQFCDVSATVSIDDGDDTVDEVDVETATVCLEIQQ
# [3] = target: AMP-activated protein kinase, AMPK (Homo sapiens) (UniProt P54646+O43741+P54619+Q9UGJ0+Q9Y478+Q13131+Q9UGI9); assay: AMP-dependent Kinase enzyme assay. An in vitro enzyme assay that detects ADP turnover that is directly proportional to AMPK activity. This uses naive AMPK that is activated during the assay with MK-8722; format: functional; conditions: 30 µM
# [4] = target: Sialic acid-binding Ig-like lectin 9 (Homo sapiens) (UniProt Q9Y336); assay: Hs-Siglec9 ALPHAscreen SOP 20170721; conditions: 10 µM
# Trypanosoma cruzi = assay: Trypanosoma cruzi phosphomannomutase and mannose-1-phosphate guanylyltransferase assay; format: functional; conditions: 10 µM
# [5] = target: T2, Arginase-2, mitochondrial (Homo sapiens) (UniProt P78540); assay: in vitro enzyme assay to detect the production of urea directly proportional to the activity of Arginase II; format: functional; conditions: 33.3 µM; note: in the data most compounds retested in dose-response had high values
# T2 sequence (whole entry): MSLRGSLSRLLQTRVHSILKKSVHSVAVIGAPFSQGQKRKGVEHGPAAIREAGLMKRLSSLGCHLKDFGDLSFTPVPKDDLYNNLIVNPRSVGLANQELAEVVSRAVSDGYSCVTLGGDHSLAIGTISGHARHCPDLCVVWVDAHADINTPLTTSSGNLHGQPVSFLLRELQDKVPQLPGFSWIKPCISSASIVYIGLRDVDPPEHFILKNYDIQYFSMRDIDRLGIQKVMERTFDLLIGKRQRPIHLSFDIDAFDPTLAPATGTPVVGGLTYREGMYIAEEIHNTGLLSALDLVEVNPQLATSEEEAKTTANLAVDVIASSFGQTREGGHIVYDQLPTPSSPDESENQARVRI
# [6] = target: T3, Proteasome subunit beta (Trypanosoma cruzi) (UniProt O96673); assay: Trypanosoma cruzi proteasome chymotrypsin-like activity (TcProtChymo) assay.; note: in the data most compounds retested in dose-response had high values; format: functional; conditions: 9.37 µM
# T3 sequence (whole entry): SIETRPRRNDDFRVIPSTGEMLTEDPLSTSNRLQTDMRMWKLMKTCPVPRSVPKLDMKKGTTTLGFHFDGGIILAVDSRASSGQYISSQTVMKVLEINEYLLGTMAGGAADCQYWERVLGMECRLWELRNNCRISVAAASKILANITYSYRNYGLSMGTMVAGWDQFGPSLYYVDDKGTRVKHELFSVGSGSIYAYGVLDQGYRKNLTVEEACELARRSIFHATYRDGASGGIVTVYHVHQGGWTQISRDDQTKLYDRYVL
# Homo sapiens = species: Homo sapiens; assay: To identify inhibition of the IFN signalling (Jak-Stat) pathway via expression of an eGFP reporter gene under the control of an IFN-stimulated response element (ISRE) containing MxA promoter.; format: functional; conditions: 30 µM
# [7] = target: T4, Tyrosyl-tRNA synthetase, putative (Trypanosoma cruzi (strain CL Brener)) (UniProt Q4DSP6); assay: Trypanosoma cruzi tyrosyl tRNA synthetase (TcYRS) _High Tyrosine SOP; format: functional; conditions: 30 µM; note: in the data most compounds retested in dose-response had high values
# T4 sequence (whole entry): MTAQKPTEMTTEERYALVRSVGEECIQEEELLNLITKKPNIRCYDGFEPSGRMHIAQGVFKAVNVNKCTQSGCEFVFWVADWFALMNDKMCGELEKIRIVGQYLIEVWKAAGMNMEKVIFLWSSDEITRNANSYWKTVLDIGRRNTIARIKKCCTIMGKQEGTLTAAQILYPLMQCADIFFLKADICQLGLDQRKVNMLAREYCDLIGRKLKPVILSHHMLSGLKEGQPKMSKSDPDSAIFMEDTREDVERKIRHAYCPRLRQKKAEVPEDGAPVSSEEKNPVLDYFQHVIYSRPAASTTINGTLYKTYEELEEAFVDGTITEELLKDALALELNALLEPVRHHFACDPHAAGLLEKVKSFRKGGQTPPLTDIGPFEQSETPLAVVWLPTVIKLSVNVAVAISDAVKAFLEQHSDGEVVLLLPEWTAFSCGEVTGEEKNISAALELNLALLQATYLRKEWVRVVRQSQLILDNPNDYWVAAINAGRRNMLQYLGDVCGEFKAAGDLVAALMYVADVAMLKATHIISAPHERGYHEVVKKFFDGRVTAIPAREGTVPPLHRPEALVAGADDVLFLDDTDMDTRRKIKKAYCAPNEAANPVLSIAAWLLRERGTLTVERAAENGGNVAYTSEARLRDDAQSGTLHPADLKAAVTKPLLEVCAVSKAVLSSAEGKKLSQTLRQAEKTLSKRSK
# [8] = target: T4, Tyrosyl-tRNA synthetase, putative (Trypanosoma cruzi (strain CL Brener)); assay: Trypanosoma cruzi tyrosyl tRNA synthetase (TcYRS) SOP; format: functional; conditions: 30 µM
# [9] = target: Chromo domain-containing protein 1 (Saccharomyces cerevisiae (strain ATCC 204508 / S288c) (Baker's yeast)) (UniProt P32657); assay: ScCHD-1 Enzyme Inhibition Assay; format: functional; conditions: 30 µM; note: in the data most compounds retested in dose-response had high values
# Sequence of Chromo domain-containing protein 1 (Saccharomyces cerevisiae (strain ATCC 204508 / S288c) (Baker's yeast)) (P32657 whole entry, the tested form may be a part): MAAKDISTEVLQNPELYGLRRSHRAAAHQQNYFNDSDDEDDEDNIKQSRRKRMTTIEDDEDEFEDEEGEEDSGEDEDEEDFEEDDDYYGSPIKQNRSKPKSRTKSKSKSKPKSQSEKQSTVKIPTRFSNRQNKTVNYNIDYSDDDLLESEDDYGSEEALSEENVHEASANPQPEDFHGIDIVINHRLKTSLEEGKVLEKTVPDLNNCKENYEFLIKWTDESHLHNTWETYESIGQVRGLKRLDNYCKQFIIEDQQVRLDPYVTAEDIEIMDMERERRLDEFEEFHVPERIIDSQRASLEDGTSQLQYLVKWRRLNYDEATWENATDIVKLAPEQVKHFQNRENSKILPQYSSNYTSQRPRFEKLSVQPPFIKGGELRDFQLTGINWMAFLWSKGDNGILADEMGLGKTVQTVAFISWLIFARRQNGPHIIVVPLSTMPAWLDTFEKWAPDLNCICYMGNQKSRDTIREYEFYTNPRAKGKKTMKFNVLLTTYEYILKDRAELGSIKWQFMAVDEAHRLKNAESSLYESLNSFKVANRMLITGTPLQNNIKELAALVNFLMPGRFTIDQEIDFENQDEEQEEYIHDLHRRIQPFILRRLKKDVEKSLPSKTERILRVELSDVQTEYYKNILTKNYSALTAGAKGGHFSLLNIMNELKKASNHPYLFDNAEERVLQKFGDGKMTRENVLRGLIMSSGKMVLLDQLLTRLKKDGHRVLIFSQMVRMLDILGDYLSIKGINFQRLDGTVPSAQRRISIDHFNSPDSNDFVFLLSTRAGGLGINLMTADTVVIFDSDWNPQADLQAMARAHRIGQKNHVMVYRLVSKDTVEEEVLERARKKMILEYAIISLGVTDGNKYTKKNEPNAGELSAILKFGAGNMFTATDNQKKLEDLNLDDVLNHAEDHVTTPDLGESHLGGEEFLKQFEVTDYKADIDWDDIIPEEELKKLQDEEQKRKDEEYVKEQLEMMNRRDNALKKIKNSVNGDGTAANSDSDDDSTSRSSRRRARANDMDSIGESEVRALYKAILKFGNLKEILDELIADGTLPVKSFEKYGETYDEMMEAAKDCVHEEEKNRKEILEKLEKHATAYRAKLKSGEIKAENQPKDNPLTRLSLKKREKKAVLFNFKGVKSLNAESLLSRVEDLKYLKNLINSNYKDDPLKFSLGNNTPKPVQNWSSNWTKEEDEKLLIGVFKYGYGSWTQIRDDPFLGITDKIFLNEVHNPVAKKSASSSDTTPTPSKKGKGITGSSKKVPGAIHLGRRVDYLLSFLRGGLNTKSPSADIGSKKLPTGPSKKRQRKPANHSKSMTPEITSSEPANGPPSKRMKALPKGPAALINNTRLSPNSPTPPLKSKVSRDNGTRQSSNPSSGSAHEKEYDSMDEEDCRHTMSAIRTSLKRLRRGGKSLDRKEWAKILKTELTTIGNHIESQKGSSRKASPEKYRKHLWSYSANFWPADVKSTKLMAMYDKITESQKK
# Sequence of Protein translocase subunit SecA (Escherichia coli (strain K12)) (P10408 whole entry): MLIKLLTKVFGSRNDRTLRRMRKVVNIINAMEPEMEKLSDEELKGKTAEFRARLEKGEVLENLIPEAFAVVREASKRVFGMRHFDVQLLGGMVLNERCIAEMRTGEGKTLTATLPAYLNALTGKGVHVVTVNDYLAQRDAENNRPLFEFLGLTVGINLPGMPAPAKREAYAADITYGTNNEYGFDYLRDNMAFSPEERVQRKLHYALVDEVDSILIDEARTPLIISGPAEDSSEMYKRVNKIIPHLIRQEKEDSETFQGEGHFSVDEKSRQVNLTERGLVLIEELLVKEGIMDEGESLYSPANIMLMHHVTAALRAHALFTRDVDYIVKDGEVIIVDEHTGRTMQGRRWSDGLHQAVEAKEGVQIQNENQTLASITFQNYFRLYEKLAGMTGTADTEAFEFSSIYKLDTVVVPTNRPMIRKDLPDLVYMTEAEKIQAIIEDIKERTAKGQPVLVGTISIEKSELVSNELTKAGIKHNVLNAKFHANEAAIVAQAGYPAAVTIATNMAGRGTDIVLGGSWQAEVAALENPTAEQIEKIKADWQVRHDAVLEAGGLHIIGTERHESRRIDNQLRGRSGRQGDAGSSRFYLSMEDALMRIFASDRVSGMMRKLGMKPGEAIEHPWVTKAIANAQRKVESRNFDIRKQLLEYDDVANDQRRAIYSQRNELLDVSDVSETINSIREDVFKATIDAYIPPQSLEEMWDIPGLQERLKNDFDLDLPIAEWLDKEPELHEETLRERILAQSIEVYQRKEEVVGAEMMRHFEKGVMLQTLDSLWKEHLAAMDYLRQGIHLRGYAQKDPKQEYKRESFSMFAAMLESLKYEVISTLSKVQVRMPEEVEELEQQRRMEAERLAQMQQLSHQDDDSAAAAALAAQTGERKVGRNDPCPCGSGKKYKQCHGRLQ
# Sequence of Sialic acid-binding Ig-like lectin 9 (Homo sapiens) (Q9Y336 whole entry): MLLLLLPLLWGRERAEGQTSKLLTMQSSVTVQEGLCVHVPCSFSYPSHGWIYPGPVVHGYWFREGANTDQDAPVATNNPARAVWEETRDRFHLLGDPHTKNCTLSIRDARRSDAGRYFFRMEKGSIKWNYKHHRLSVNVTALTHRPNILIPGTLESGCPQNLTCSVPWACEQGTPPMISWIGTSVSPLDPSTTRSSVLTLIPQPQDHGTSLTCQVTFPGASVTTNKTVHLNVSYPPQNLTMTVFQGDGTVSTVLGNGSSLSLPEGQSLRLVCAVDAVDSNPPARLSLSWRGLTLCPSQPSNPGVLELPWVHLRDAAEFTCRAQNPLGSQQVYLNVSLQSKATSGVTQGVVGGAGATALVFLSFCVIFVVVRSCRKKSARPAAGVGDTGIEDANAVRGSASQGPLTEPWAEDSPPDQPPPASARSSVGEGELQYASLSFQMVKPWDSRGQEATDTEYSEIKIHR
SMILES,Percent Effect [1] [%],Percent Effect [2] [%],Percent Effect [3] [%],Percent Effect [4] [%],Percent Effect (Trypanosoma cruzi) [%],Percent Effect [5] [%],Percent Effect [6] [%],Percent Effect (Homo sapiens) [%],Percent Effect [7] [%],Percent Effect [8] [%],Percent Effect [9] [%]
Cc1cc(NC(=O)CN2CCn3c(nnc3C(C)C)C2)no1,-2.36,7.79,2.84,-23.1,2.25,-5.26,16.6,25.4,5.71,25.9,-21.2
Cc1nccnc1N1CCC2(CCCN(C3CCOCC3)C2=O)C1 (stereo unspecified),-7.49,-2.74,0.961,-4.09,-5.56,0,-1.63,27.4,0,-3.7,0.0613
c1csc(CN2CCn3c(Cn4cncn4)cnc3C2)n1,-3.71,2.67,12.1,4.38,-0.984,4.43,6.08,-18.1,2.13,1.28,-1.62
CCn1cnnc1C1CCN(C(=O)c2ccc(Cl)s2)CC1,-3.49,17.7,1.65,2.56,-0.661,2.66,5.98,-19.1,4.43,11.4,-3.04
O=C(O)c1nnn(-c2ccc(F)c(F)c2)c1-c1ccncc1,-2.11,13.2,4.49,-2.68,-3.6,4.73,20.6,-18.7,2.13,2.6,-1.59
Cc1cc(C)n(CC2CCCN2C(=O)Cc2c(C)noc2C)n1 (stereo unspecified),-7.56,8.11,-14.7,23.5,2.92,-9.62,9.37,15.8,4.43,13.6,-11.4
Cc1nc(CN(C)C2CCN(Cc3nc4ccccc4s3)C2)no1 (stereo unspecified),-6.59,5.26,-8.48,14.1,4.95,1.8,3.81,-14.2,10.3,25.9,-8.21
O=C(CCc1nccs1)N1CCC(N2CCNC2=O)CC1,-3.04,13.7,-3.05,-5.29,-3.33,1.82,12.6,12.7,5.38,12.5,-3.97
CN(C)Cc1ccnc(C2CCCN2Cc2ccncc2)n1 (stereo unspecified),-4.54,9.46,-5.08,2.14,6.72,-4.41,4.21,7.82,3.23,11.7,-20.6
CCCn1[nH]cc/c1=N\C(=O)CN1CCCC1c1c(C)nn(C)c1C (stereo unspecified),-4.29,2.7,-27.7,15.7,7.45,6.81,3.78,-0.266,3.45,13.6,-10.6
CCn1cc(NC(=O)NCC2(N3CCOCC3)CCSC2)cn1 (stereo unspecified),-1.63,13.5,2.58,16.6,1.74,13.8,17.2,-1.24,6.88,7.32,-4.92
